In article PMC5700166:
Changes are numbered by the printed parent chain.

What was measured:
Experiment in all cases: protein-binding microarray (PBM); PBM: ~300 nM protein, 6 mM HEPES pH 7.8, 80 mM KCl, 0.5 mM EDTA, 0.5 mM EGTA, 6% glycerol, 35 ng/ul poly-dIdC, 1% milk, 1 h, room temperature; Ap Aiptasia and Nv Nematostella (sea anemones) / Co Capsaspora / Aq Amphimedon (sponge) / Dm Drosophila / Hu human; RHD is the Rel homology domain; high values mean tight binding
Details in all cases: dsDNA, one strand shown
GST-Ap-NF-kB RHD = molecular target: T1, GST-Ap-NF-kB RHD (Exaiptasia pallida (Aiptasia), UniProt A0A913YAJ5 2-422)
T1 sequence: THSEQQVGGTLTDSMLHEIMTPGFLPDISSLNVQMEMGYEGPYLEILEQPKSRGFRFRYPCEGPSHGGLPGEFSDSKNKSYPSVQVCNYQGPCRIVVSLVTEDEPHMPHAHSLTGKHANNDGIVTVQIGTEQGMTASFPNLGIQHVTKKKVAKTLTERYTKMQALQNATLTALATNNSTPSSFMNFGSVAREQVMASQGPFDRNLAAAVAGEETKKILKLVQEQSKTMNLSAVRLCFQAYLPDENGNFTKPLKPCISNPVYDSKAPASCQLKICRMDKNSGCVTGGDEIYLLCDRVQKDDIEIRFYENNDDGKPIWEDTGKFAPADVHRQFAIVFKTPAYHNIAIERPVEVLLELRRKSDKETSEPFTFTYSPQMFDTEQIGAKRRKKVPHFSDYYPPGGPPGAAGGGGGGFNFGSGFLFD

[1] = molecular target: T2, GST-Nv-NF-kB (Cys allele) (Nematostella vectensis, UniProt E5G601 2-411)
T2 sequence: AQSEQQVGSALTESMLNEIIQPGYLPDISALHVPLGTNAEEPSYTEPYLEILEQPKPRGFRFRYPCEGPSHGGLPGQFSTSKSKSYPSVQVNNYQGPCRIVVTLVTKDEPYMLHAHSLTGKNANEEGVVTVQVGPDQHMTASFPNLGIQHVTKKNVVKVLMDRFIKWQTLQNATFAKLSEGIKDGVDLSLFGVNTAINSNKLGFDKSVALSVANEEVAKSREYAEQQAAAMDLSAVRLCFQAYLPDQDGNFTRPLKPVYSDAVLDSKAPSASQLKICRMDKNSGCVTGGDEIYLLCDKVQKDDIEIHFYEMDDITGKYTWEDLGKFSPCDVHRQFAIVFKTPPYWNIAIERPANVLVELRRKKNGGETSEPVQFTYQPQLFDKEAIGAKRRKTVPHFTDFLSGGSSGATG

[2] = molecular target: T3, GST-Nv-NF-kB (Ser allele) (Nematostella vectensis, UniProt A7UNT2 2-411)
T3 sequence: T2 sequence with Q21R, C66S, S207N, E215Q, V217A, E225K, A268E, D399E

GST-Co-NF-kB = molecular target: T4, GST-Co-NF-kB (Capsaspora owczarzaki, UniProt F1ARL5 200-546)
T4 sequence: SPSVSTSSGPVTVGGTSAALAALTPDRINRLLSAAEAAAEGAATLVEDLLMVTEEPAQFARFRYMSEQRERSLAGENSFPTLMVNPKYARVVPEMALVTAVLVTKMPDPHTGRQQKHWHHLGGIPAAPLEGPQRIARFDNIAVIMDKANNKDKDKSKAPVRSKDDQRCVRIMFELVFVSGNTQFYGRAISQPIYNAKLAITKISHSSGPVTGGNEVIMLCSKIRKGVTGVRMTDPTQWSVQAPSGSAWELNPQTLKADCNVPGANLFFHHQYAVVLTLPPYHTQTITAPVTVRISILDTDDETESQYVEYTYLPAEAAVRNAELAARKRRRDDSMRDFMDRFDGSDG

GST-Dm-Relish = molecular target: T5, GST-Dm-Relish (Drosophila melanogaster, UniProt Q94527 99-473)
T5 sequence: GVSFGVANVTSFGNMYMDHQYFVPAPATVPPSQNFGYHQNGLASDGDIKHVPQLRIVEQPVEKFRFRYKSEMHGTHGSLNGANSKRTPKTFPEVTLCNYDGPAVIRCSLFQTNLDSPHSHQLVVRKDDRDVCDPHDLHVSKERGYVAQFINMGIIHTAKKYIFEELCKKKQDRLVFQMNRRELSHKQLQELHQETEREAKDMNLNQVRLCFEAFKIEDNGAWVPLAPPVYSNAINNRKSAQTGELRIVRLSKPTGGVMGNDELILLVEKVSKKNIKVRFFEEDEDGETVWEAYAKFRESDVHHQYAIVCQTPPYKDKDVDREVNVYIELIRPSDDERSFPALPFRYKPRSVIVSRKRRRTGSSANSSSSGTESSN

GST-Aq-NF-kB = molecular target: T6, GST-Aq-NF-kB (Amphimedon queenslandica, UniProt A9Y5G7 2-389)
T6 sequence: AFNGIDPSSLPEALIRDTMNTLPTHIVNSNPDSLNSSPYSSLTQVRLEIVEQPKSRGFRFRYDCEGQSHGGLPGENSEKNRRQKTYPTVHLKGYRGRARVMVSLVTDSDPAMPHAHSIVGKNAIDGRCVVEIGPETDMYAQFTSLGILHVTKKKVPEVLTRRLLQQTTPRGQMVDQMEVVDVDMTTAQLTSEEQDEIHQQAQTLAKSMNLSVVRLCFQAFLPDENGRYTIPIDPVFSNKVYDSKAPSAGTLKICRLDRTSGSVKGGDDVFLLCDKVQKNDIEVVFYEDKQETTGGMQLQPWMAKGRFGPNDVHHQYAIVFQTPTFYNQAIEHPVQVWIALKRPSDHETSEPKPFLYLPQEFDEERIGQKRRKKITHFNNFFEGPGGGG

GST-Hu-p50 = GST-Hu-p50 (Homo sapiens, UniProt P19838 7-356)
Chain of GST-Hu-p50 (P19838 7-356): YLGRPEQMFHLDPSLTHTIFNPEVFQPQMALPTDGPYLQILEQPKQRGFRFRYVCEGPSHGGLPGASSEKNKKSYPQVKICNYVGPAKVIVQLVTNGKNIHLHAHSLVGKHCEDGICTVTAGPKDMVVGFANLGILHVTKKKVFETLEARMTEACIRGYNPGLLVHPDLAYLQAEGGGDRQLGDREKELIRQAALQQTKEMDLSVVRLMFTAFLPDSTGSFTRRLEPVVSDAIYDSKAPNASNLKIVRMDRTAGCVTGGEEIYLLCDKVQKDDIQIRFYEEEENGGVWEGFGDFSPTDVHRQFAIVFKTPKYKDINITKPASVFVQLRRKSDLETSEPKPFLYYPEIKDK

Sequence | binding signal (GST-Ap-NF-kB RHD) [z-score] | binding signal [1] [z-score] | binding signal [2] [z-score] | binding signal (GST-Co-NF-kB) [z-score] | binding signal (GST-Dm-Relish) [z-score] | binding signal (GST-Aq-NF-kB) [z-score] | binding signal (GST-Hu-p50) [z-score]
CCGATTAACATCAAGGGTGGGAATGATGTTAATCGGGTCTTGATTCGCTTGACGCTGCTG | 1.69 | 1.84 | 1.42 | 2.88 | 1.66 | 2.63 | 1.83
CCGATTAACATCAGGGGGAAGGATGATGTTAATCGGGTCTTGATTCGCTTGACGCTGCTG | 4.09 | 5.38 | 5.53 | 7.14 | 2.47 | 4.48 | 4.08
CCGATTAACATCACCCTTTTCCCTGATGTTAATCGGGTCTTGATTCGCTTGACGCTGCTG | 2.88 | 3.25 | 5.61 | 4.6 | 1.52 | 2.91 | 2.59
CCGATTAACATCACGGGAACACCTGATGTTAATCGGGTCTTGATTCGCTTGACGCTGCTG | 1.81 | 1.11 | 1.02 | 1.95 | 4.06 | 2.73 | 1.28
CCGATTAACATCAGGCCTTTCCCTGATGTTAATCGGGTCTTGATTCGCTTGACGCTGCTG | 2.77 | 4.72 | 2.62 | 1.36 | 5.87 | 6.74 | 3.53
CCGATTAACATCATAAACCCCCATGATGTTAATCGGGTCTTGATTCGCTTGACGCTGCTG | 5.78 | 4.95 | 5.67 | 2.59 | 7.12 | 4.77 | 6.3
CCGATTAACATCAAGATTCCCCTTGATGTTAATCGGGTCTTGATTCGCTTGACGCTGCTG | 7.59 | 10 | 10.8 | 5.46 | 6.62 | 6.39 | 7.18
CCGATTAACATCAATTTCCCCCCTGATGTTAATCGGGTCTTGATTCGCTTGACGCTGCTG | 7.89 | 7.68 | 8.79 | 11.5 | 6.02 | 6.64 | 6.75
CCGATTAACATCAAATCATTCCCTGATGTTAATCGGGTCTTGATTCGCTTGACGCTGCTG | 1.6 | 3.39 | 3.1 | 3.4 | 1.31 | 4.36 | 1.78
CCGATTAACATCAGGGGGTTTCATGATGTTAATCGGGTCTTGATTCGCTTGACGCTGCTG | 8.25 | 7.15 | 7.35 | 2.56 | 8.76 | 6.59 | 6.6
CCGATTAACATCACGTTTTCCCCTGATGTTAATCGGGTCTTGATTCGCTTGACGCTGCTG | 7.13 | 7.87 | 10.1 | 8.47 | 4.49 | 5.5 | 5.96
CCGATTAACATCAAAATCTCCCCTGATGTTAATCGGGTCTTGATTCGCTTGACGCTGCTG | 8.53 | 7.57 | 8.79 | 7.3 | 4.44 | 6.41 | 5.85
CCGATTAACATCAAGATTCCCCCTGATGTTAATCGGGTCTTGATTCGCTTGACGCTGCTG | 8.66 | 9.42 | 10.6 | 9.18 | 7.1 | 7.31 | 7.32
CCGATTAACATCAAAGAATTCCCTGATGTTAATCGGGTCTTGATTCGCTTGACGCTGCTG | 5.56 | 7.26 | 7.47 | 4.52 | 5.42 | 6.11 | 5.05
CCGATTAACATCACGGGGTTTCCTGATGTTAATCGGGTCTTGATTCGCTTGACGCTGCTG | 6.06 | 4.79 | 2.69 | 2.61 | 7.75 | 5.93 | 4.42
CCGATTAACATCAGGCTTTCCCCTGATGTTAATCGGGTCTTGATTCGCTTGACGCTGCTG | 6.49 | 7.29 | 7.71 | 4.87 | 7.38 | 7.22 | 4.79
CCGATTAACATCAGGGGGGACCCTGATGTTAATCGGGTCTTGATTCGCTTGACGCTGCTG | 6.34 | 4.19 | 3.73 | 4.11 | 6.14 | 5.92 | 4.27
CCGATTAACATCAAAATTGCCCCTGATGTTAATCGGGTCTTGATTCGCTTGACGCTGCTG | 3.3 | 4.73 | 5.76 | 3.12 | 2.43 | 4.55 | 5.1
CCGATTAACATCAAGGGGGAAACTGATGTTAATCGGGTCTTGATTCGCTTGACGCTGCTG | 7.59 | 7.46 | 9.77 | 8.9 | 4.03 | 5.71 | 7.63
CCGATTAACATCAATTTTCCCCGTGATGTTAATCGGGTCTTGATTCGCTTGACGCTGCTG | 6.99 | 8.12 | 10.2 | 11 | 4.87 | 6.2 | 5.95
CCGATTAACATCAGGGAAGTTTATGATGTTAATCGGGTCTTGATTCGCTTGACGCTGCTG | 4.29 | 4.93 | 4.78 | 2.58 | 3.35 | 5.26 | 3.73
CCGATTAACATCACGGGGGATTCTGATGTTAATCGGGTCTTGATTCGCTTGACGCTGCTG | 8.95 | 7.68 | 8.48 | 7.06 | 7.96 | 6.51 | 7.01
CCGATTAACATCAAGTTCCCCCCTGATGTTAATCGGGTCTTGATTCGCTTGACGCTGCTG | 7.37 | 6.39 | 7.26 | 10.1 | 6.95 | 6.03 | 6.13
CCGATTAACATCAGGGACTTTCATGATGTTAATCGGGTCTTGATTCGCTTGACGCTGCTG | 6.28 | 7.24 | 7.09 | 1.04 | 5.59 | 6.22 | 5.49
CCGATTAACATCACAAAACCCCCTGATGTTAATCGGGTCTTGATTCGCTTGACGCTGCTG | 9.76 | 9.02 | 10.5 | 3.3 | 10.4 | 7.82 | 8.21
